# Measurements: PubChem BioAssay (NCI)
# Values joined by “and” are separate entries in the source; they are usually repeats but may differ in a detail not shown here. Equal entries are not always repeated. About 83,000 compounds went through this panel and 20% of them were active in at least one assay; those are over-represented in the sample as a whole.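 Assay: single dose, 48 h. Readout: percent growth (0 = no net growth; negative = cell death). Active: <10.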 Unmarked numbers belong to inactive results. Active and inactive are the calls of the source.
# Tested on: MDA-MB-468 breast
# Assay: NCI-60 one-dose screen, 48 h (100 = growth as untreated, 0 = no growth, -100 = all killed)
# Conditions: 10 µM unless noted
row,Compound,growth
1,O=C(NC(Cl)=C(Cl)Cl)P(=O)(c1ccccc1)c1ccccc1,101%
2,O=CC1(c2ccccc2)CCN(Cc2ccccc2)CC1,103%
3,CC(C)(C)OOC(=O)/C=C\C(=O)OOC(C)(C)C,108%
4,CC(C)[C@@H]1NC(=O)[C@]2(C)CSC(=N2)c2csc(n2)CNC(=O)C[C@@H](/C=C/CCS)OC1=O,30%
5,Oc1ccc2c3c1O[C@H]1c4[nH]c5ccccc5c4C[C@@]4(O)C(C2)N(CC2CC2)CC[C@]314,90.5%
6,CNC(=O)O/N=C(\SC)C(=O)N(C)C,116%
7,O=C1C(N2CC2)=C(N2CC2)C(=O)C(N2CC2)=C1N1CC1,0.964% (active)
8,COc1ccc(NP2(=O)OCC(C)(N)CO2)cc1 (stereo not given),105%
9,CCCCCCCCCCCCCCCC[n+]1ccccc1,-33.2% (active) and -13.9% (active)
10,O=[N+]([O-])c1ccc([Se]C2CCCCC2Cl)c([N+](=O)[O-])c1 (stereo not given),90.5%
11,NNc1ccccc1,109%
12,Nc1c(Cl)c(Cl)nc(C(=O)O)c1Cl,107%
13,CCOC(=O)[C@@H](C)C[C@H](Cc1ccccc1)NC(=O)c1csc([C@@H](C[C@H](C(C)C)N(C)C(=O)[C@H](CCC(C)C)NC(=O)[C@H]2CCCCN2C)OC(C)=O)n1,5.73% (active)
14,CC(=O)[C@H]1CC[C@H]2[C@@H]3CC[C@H]4C[C@H](N)CC[C@]4(C)[C@H]3CC[C@]12C,64.1%
15,CC(=O)OC1CCC2(C)C(=CCC3C4CC(CN5CC5)C(=O)C4(C)CCC32)C1 (stereo not given),1.98% (active)
16,Cc1ccc(NC(=O)CBr)cc1,98.5%
17,[Au+].[N-]=C=O.c1ccc(CN2[CH-]N(Cc3ccccc3)C(c3ccccc3)=C2c2ccccc2)cc1,72.7%
18,CCC(O)(CN)c1ccccc1 (stereo not given),101%
19,Nc1ccc(-c2nc3cc(F)ccc3[se]2)cc1F,-21% (active)
20,Oc1cc(Cl)ccc1Oc1ccc(Cl)cc1Cl,7% (active)

row,Compound,growth
1,CC[C@@H](C)/C=C(C)/C=C/C(=O)c1c(O)c(-c2ccc(O)cc2)cn(O)c1=O,-25% (active)
2,Nc1cc2nc3ccccc3nc2cc1N,-11.9% (active)
3,CC[C@H](C)[C@H](NC(=O)[C@H]1CCCCN1C)C(=O)N(C)[C@H](C[C@@H](OC(C)=O)c1nc(C(=O)NC23CC(C(=O)OC)(C2)C3)cs1)C(C)C,4.52% (active)
4,O=C(O)CNC(=O)c1ccccc1,122%
5,CC(C)OC(=O)[C@H](C)NP(=O)(Oc1ccccc1)C1CCCN(O)C1=O (stereo not given in full),96.9%
6,O=C(O)C1C(C(=O)O)C2(Cl)C(Cl)=C(Cl)C1(Cl)C2(Cl)Cl.[Hg] (stereo not given),58.4%
7,CCCC(C)C1(CC)C(=O)NC(=O)N(C)C1=O (stereo not given),94.2%
8,CC[C@]12C=CCN3CC[C@@]4(c5ccc(OC)cc5N(C)[C@H]4[C@@](O)(C(=O)OC)[C@@H]1OC(=O)CCCN1CCN(CCCC(=O)O[C@@H]4[C@]5(CC)C=CCN6CC[C@@]7(c8ccc(OC)cc8N(C)[C@H]7[C@@]4(O)C(=O)OC)[C@@H]65)CC1)[C@@H]32,-88.4% (active)
9,CCCCCCCCCCCCCCCCCC1OC[C@@H](COC(=O)O[C@@H](C(=O)O[C@H]2C[C@@]3(O)[C@@H](OC(=O)c4ccccc4)[C@@H]4[C@]5(OC(C)=O)CO[C@@H]5C[C@H](O)[C@@]4(C)C(=O)[C@H](OC(C)=O)C(=C2C)C3(C)C)[C@@H](NC(=O)c2ccccc2)c2ccccc2)O1 (stereo not given in full),21%
10,C/C(=C\C(=O)O[C@H]1[C@@H]2[C@H](C)CC[C@H]2[C@]2(C)O[C@@]1(C1CCCCC1)C[C@H]2OC(=O)CO)c1ccccc1,28%
11,Oc1c(CCl)cc(Cl)cc1CCl,113%
12,CC(C)(C)NCC(O)c1ccccc1Cl (stereo not given),-12.6% (active)
13,COc1ccccc1/C=C/[N+](=O)[O-],22.6%
14,O=C1CCC2(O)[C@@H]3Cc4ccc(O)c5c4[C@]2(CCN3Cc2ccoc2)C1O5 (stereo not given in full),97.3%
15,Cc1cc(N(CCCl)CCCl)ccc1C=Nc1ccc(-c2csc(-c3ccccc3)n2)cc1,3.69% (active)
16,COc1ccc(C(=O)c2ccc([As]=O)cc2)cc1 (stereo not given),-74.8% (active)
17,C[CH2][Sn]([CH2]C)([CH2]C)[NH]S(=O)(=O)c1ccc(C)cc1,114%
18,CC(=O)O[C@H](C[C@H](C(C)C)N(C)C(=O)[C@@H](NC(=O)[C@H]1CCCCN1C)C(C)C)c1nc(C(=O)N[C@@H](Cc2ccccc2)C[C@H](C)C(=O)O)c(CCOCc2ccccc2)s1,1.12% (active)
19,COc1ccc(CN)cc1OC,114%
20,COc1ccc(CN2CCN(Cc3ccccc3)CC2)c(O)c1,75.5%
